ClpP mod – qHTS Assay for Activators of ClpP; purified B. subtilis ClpP, FRET peptide cleavage, 20 min; Potency, µM (doses to about 57.5 µM), without a hit: top-dose activity change, negative = active; 340,000 compounds, 1.9% hits; AID 651965, 2013; active = well fitted falling curve with a large enough effect; inconclusive = small, poorly fitted or top-dose-only effect; inactive = no such curve, though single readings can be large or run the other way; also: potency is read from the fitted curve at half-maximal effect; the source files actives as falling curves though it sought activators and does not explain the sign; nearly all actives have a fitted effect of over 65% in size
Target sequence (P80244 whole entry, looked up): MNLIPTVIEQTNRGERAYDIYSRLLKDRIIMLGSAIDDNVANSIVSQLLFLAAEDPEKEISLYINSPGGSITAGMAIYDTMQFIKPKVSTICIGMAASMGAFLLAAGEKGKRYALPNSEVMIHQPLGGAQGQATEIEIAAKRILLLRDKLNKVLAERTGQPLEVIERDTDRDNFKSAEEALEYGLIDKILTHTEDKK
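Purified B. subtilis ClpP, 10 microg/mL final in Tris/HCl pH8 with KCl, BSA, glycerol and Tween-20, cleaved an Abz/nitrotyrosine-quenched decapeptide. Fluorescence (ex 320, em 430) was read at 0 and 20 min at room temperature. Delta was normalized to 5.8 microM ADEP and DMSO/no-enzyme controls.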
TCR activator – activators of T cell receptors | primary human leukocytes, anti-CD3, IL-2 HTRF, 48 h | Potency, µM (doses to about 9.22 µM), for inactives: at the top dose activation of IL-2 secretion, actives largely listed as activators | 330,000 tested, under 10 active; also: % of control where 0% means no effect
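Activity was scored as IL-2 release from primary human leukocytes given only a TCR signal (a-CD3 beads) plus compound for 48 hr. Detection used a two-antibody HTRF format read at 665nm.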
uPA surface inh – blocks generation of uPA at the cell surface | cell surface uPA generation assay, qHTS | Potency, µM (titrated, usually from 38.3 µM), for the others: at the highest dose activity change, negative = inhibition, hits mostly inhibitors | 330,000 compounds, 0.31% hits; active = well fitted inhibition curve with a large enough effect; inconclusive = small, poorly fitted or top-dose-only effect; inactive = no such curve, though single readings can be large or run the other way; tested in mouse RAW 264.7 cells; also: potency is read from the fitted curve at half-maximal effect; % is scaled to controls: 0 for no effect and ±100 for the full control effect; nearly all actives have a fitted effect of over 55% in size
Sfp PPTase inh – blocks B. subtilis Sfp PPTase activity; Q9F4F7; Biochemical Sfp PPTase activity, qHTS; 310,000 compounds, 3.5% hits; Potency, µM, inactives show largest response in the series, negative = inhibition, usual class: inhibitors;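 also: the enzyme is Sfp with the accession as filed and its product quenches rhodamine fluorescence; potency is read from the fitted curve at half-maximal effect; 0% = enzyme reaction without inhibitor and -100% = no enzyme wells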
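Step 1, compound plus 15 nM Sfp-PPTase, 15 min, room temperature. Step 2, add rhodamine-CoA (5 uM) and BHQ-2-YbbR (12.5 uM). Step 3, read 525/598 nm fluorescence at 0 and 30 min.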
Active calls of the source: *; ? = inconclusive; nt = no result given; ! = a repeat was not active; [ ] = dose if it differs, or a comment. This is a sample that favours compounds with a hit; in the whole collection about 4.2% have one here. Unless noted, calls follow the shape of the dose curve; as a rule, active = well fitted curve in the direction sought with a large enough effect; inconclusive = small, poorly fitted or top-dose-only effect, or another doubt; inactive = no such curve, though single readings can be large; an effect the other way counts as inactive or inconclusive.

SMILES	ClpP mod	TCR activator	uPA surface inh	Sfp PPTase inh
O=C(Nc1noc2ccccc12)c1ccc(F)cc1	1%	nt	nt	nt
COc1ccc(-n2c(=O)cnc3cnc(N(C)C)nc32)cc1	nt	nt	nt	16%
COC(=O)c1ccccc1NC(=O)c1cccc(COc2ccccc2Cl)c1	25µM*	4%	-5%	-9%
CC(=O)c1c(C)oc(C)c1CSCc1ccc(C(=O)O)o1	-9%	6%	0%	45µM*
CCC(C)NCCOCCOc1ccc(Cl)c(C)c1C (stereo not given)	-3%	1%[46.1 µM]	3%	-4%
CCOC(=O)C1=C(C)NC(C)=C(C(=O)OCC)C1c1ccc(Br)o1	3.5µM*	5%[46.1 µM]	2%	5%
Cc1cc(C)c(NC(=O)COC(=O)c2cccc3c2C(=O)c2ccccc2C3=O)c(C)c1	2%	-6%[46.1 µM]	-17%	11%
COc1ccc2c(c1OC)CN(C)CCc1cc3c(cc1C(O)C2)OCO3 (stereo not given)	-1%	0%	4%	7%
CCOC(=O)C1(C)NC(c2ccccc2F)C2C(=O)N(CC)C(=O)C21 (stereo not given)	28µM*	nt	5%	23%
CCOC(=O)CNC(=O)c1cc2c(=O)oc3ccccc3c2s1	-4%	nt	nt	nt
CCOc1ccccc1-c1nn2c(Cc3ccccc3)nnc2s1	25µM*	nt	-7%	-14%
Cc1ccc(C)c(NS(=O)(=O)c2cc3c(cc2Cl)NC(=O)CO3)c1	2%	nt	nt	nt
Cc1ccc(NC(=O)CSc2[nH]c(=O)ncc2C)cc1	3%	nt	nt	nt
COc1ccc(C(=O)C2CCCN(C(=O)c3csc(SC)n3)C2)cc1F (stereo not given)	0%	nt	nt	nt
O=c1oc2ccccc2cc1-c1cn2ccccc2n1	nt	0%	-20%	-22%
COc1ccc(C(=O)N2CCCCC2CCN2CCOCC2)cc1 (stereo not given)	-1%	nt	nt	nt
Cc1ccc(NC(=O)c2ccc(NC(=O)N3CCSc4nc(C)cc(C)c43)cc2)c(Cl)c1	17%	nt	nt	nt
S=c1[nH]nc(COc2ccccc2)n1/N=C/c1ccc(Cl)c(Cl)c1	-2%	0%	-14%	56µM*
O=c1[nH]c(=O)n(C2CCCCC2)c(O)c1C1=Nc2ccccc2SC(c2ccccc2)C1 (stereo not given)	-2%	nt	nt	nt
COc1ccccc1C(=O)NCCSCc1ccccc1Cl	7.1µM*	-19%	6%	-2%
Cc1ccc2nc(-c3ccc(NC(=O)COc4ccc(Cl)c(C)c4)cc3)sc2c1	-16%	nt	nt	nt
COc1ccc2nc(SCc3ccccc3C)nc(C)c2c1	7.1µM*	-9%[46.1 µM]	-6%	?
Cc1ccc(Cn2c(=O)c3cccnc3n(CC(=O)Nc3cccc(C(F)(F)F)c3)c2=O)cc1	32µM*!	0%[46.1 µM]	2%	?
Cc1nc(N2CCN(S(=O)(=O)c3cccs3)CC2)c2c(-c3ccccc3)c(C)sc2n1	-2%	nt	nt	nt
CCCCSCc1ccc(C(=O)O)o1	1%	4%[46.1 µM]	-3%	19%
SMILES	ClpP mod	TCR activator	uPA surface inh	Sfp PPTase inh
Cc1ccc(NC(=S)NNc2ccc([N+](=O)[O-])cc2S(=O)(=O)Nc2ccccc2C(=O)O)cc1C	-2%	-1%[46.1 µM]	4%	40µM*
CC(NC(=O)/C(C#N)=C/c1ccc(Cl)c([N+](=O)[O-])c1)c1ccccc1 (stereo not given)	1%	-1%[46.1 µM]	?	25µM*
NS(=O)(=O)c1ccc(NC(=S)NC(=O)c2ccc(Br)o2)cc1	nt	-9%	-1%	56µM*
Cc1cc(C)cc(N2C(=O)CC(Sc3nnnn3-c3ccccc3)C2=O)c1 (stereo not given)	-3%	nt	?	-23%
O=C1NC(=O)C2(COC(c3ccccc3Cl)OC2)S1 (stereo not given)	-3%	-2%[46.1 µM]	-3%	8%
CCC(C)Sc1ccc(-c2nc3ccc(C)cn3c2NC2CCCCC2)cc1 (stereo not given)	4%	-4%	-36%	nt
CC1=CC(=O)C=C(C)C1=NOS(=O)(=O)c1ccccc1	-2%	-2%	-11%	-5%
O=C(CN1CCCC1)Nc1ccccc1Sc1ccc(Cl)cc1	-17%	-24%	16%	79µM*
Cc1ccc(-c2cc(-c3ccc(F)cc3)nc(N)c2C#N)o1	?	2%	-9%	8.9µM*
O=c1cc(-c2ccc(O)cc2)oc2c(O)c(O)c(O)c(O)c12	2%	-1%	4%	4.5µM*
COC(=O)COc1cc(OCC(=O)OC)c2c(C)c(Cl)c(=O)oc2c1	14µM*	-16%[46.1 µM]	-1%	4%
Cc1ccccc1NC(=O)COC(=O)c1ccccc1OCC(=O)Nc1ccc(Br)cc1	-2%	nt	nt	nt
CCc1c(C)sc2nc3c(C(=O)N4CCOCC4)cc(C(=O)c4cc(F)ccc4O)cn3c(=O)c12	nt	0%	-6%	?
N#C/C(=C\c1ccc(C#N)cc1)C(=O)c1ccccc1	-3%	13%	9%	50µM*
Cc1cccc(C(=O)N2CCC(N3CCN(Cc4ccc(F)cc4)C(=O)C3=O)CC2)c1	-4%	nt	nt	nt
Cc1c(C(=O)N/N=C/c2ccc(N(C)C)cc2)[nH]c2ccc(Cl)cc12	32µM*	-1%[46.1 µM]	-13%	2%
CCCCCCSc1cccc(-c2nc3ccc(Cl)cn3c2NCc2ccccc2)c1	-11%	3%	12%	nt
COc1cccc(NC(=O)Cn2c(=O)n(CC(=O)NCc3ccc(C)cc3)c(=O)c3sccc32)c1	-9%	nt	nt	nt
COc1cccc(Cn2cccc(NC(=O)NC3CCCCC3)c2=O)c1	28µM*	2%	-3%	9%
CC1Cc2cc(/C(O)=C3/C(=O)C(=O)N(CCCn4ccnc4)C3c3ccco3)ccc2O1 (stereo not given)	0%	3%	2%	-2%
OC[C@@H]1CN(Cc2cccnc2)C[C@H](n2cnc3c(N4CCN(c5ccccc5)CC4)ncnc32)O1	-5%	nt	nt	nt
CCc1nc2ccc(C(=O)NCCc3ccc(OC)cc3OC)cc2nc1CC	32µM*	nt	nt	nt
CN(c1ccc(C(=O)NCc2cccs2)cc1)S(=O)(=O)c1ccccc1	0%	-6%	2.2µM*	12%
O=[N+]([O-])CC(c1ccccc1)c1c[nH]c2ccccc12 (stereo not given)	1%	0%	?	nt
CCN1/C(=C/C(=O)c2ccco2)Sc2ccccc21	-5%	3%	-10%	50µM*
SMILES	ClpP mod	TCR activator	uPA surface inh	Sfp PPTase inh
CCOC(=O)COc1ccc2ccccc2c1/C=C/[N+](=O)[O-]	-1%	-2%[46.1 µM]	-21%	20µM*
N#C/C(=C\c1ccccc1[N+](=O)[O-])C(=O)NC1CCCCC1	nt	0%	-4%	89µM*
Nc1cccc2c1nnn2C1OC(CO)C(O)C(O)C1O (stereo not given)	nt	nt	nt	14%
Cc1ccc2[nH]c(=O)c(CN(CCCO)Cc3nnnn3Cc3ccco3)cc2c1	-17%	nt	nt	nt
COc1ccc(C2CC(=O)N3CN(c4ccc(C)c(Cl)c4)CSC3=C2C#N)cc1 (stereo not given)	20%	1%	-22%	2.8µM*
Cc1ccc2c(Cl)cc(Cl)c(O)c2n1	-1%	-7%	0%	10%
CCOc1ccc(S(=O)(=O)N(C(=O)c2ccco2)c2cc3sc(=O)oc3c3ccccc23)cc1	-4%	-4%	-3%	5.6µM*
COc1ccc(C2=NN(C(N)=S)C(c3ccco3)C2)cc1 (stereo not given)	-5%	4%	-15%	11µM*
COCCC1CCCCN1C(=O)c1cc(COc2ccc(C)nc2)on1 (stereo not given)	0%	6%	?	12%
O=C(O)Cc1cc2ccccc2nc1C(=O)O	nt	nt	nt	79µM*
O=C1C2C3C=CC(C3)C2C(=O)N1c1ccc(-c2nc3ccccc3o2)cc1 (stereo not given)	6.3µM*	2%	0%	-12%
COc1ccc(N=C2C(=Nc3ccc(OC)cc3)N(c3ccccc3)C(=S)N2C(=O)c2ccc(Cl)cc2)cc1	2%	-6%[46.1 µM]	3%	50µM*

Screening data: PubChem, National Center for Advancing Translational Sciences (NCATS)
